# Screens as filed in PubChem BioAssay.
# Shown are actives, neighbours in structure and some others; about 10% of the full set was active somewhere.
# G9a inh: qHTS Assay for Inhibitors of Histone Lysine Methyltransferase G9a | G9a H3K9 monomethylation, AlphaScreen, 2 h | Potency, µM (titrated, usually from 102 µM), inactives show at the highest dose activity, negative = inhibition, usual class: inhibitors | 350,000 compounds, 8.8% hits | Histone-lysine N-methyltransferase EHMT2 (Homo sapiens), Q96KQ7 | AID 504332, 2011; also: % is scaled to controls: 0 for no effect and ±100 for the full control effect; nearly all actives have a fitted effect of over 75% in size
# Target sequence (Q96KQ7 913-1193 limits assumed): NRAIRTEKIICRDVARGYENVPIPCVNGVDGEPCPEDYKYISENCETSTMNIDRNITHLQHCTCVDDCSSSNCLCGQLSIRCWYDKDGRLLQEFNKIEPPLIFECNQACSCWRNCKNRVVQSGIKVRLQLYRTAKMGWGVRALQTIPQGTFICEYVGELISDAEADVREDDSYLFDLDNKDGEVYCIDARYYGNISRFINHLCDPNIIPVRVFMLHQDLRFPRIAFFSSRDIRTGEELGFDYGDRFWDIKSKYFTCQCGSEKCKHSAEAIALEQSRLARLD
#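 AlphaScreen read-out: biotin-H3K9 peptide (500 nM) methylation by 20 nM enzyme with 20 uM SAM, 2 h at room temperature after 15 min compound preincubation; anti-monomethyl H3K9 antibody plus donor/acceptor beads, 10 min dark.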
# BAZ2B block: qHTS Assay for Inhibitors of BAZ2B; Bromodomain adjacent to zinc finger domain protein 2B (Homo sapiens), Q9UIF8; Potency, µM (top dose mostly 114 µM), for the others: at the highest dose activity change, negative = inhibition, hits mostly inhibitors; 360,000 compounds, 4.4% hits; AlphaScreen BAZ2B-H3K14Ac peptide displacement; also: % is scaled to controls: 0 for no effect and ±100 for the full control effect; nearly all actives have a fitted effect of over 60% in size
#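 Complex of BAZ2B and biotin-H3K14Ac (50 nM apiece) forms over 30 min at RT, then faces library compounds up to 110 uM for another 30 min; AlphaScreen beads added, 20 min dark incubation, luminescence read.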
# HP1b binding inh: HTS for Inhibitors of HP1-beta Chromodomain Interactions with Methylated Histone Tails | Chromobox protein homolog 1 (Homo sapiens), P83916 | AlphaScreen HP1-beta / biotin-H3K9me3 peptide binding | Potency, µM (titrated, usually from 114 µM), without a hit: top-dose activity change, negative = inhibition, hits mostly inhibitors | 390,000 compounds, 0.56% hits; also: nearly all actives have a fitted effect of over 70% in size
# Target sequence (P83916 whole entry, looked up): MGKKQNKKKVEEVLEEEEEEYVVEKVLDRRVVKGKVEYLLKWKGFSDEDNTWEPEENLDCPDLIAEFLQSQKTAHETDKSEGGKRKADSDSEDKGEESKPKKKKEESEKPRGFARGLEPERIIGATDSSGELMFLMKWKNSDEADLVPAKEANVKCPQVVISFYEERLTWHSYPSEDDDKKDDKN
#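 HP1-beta protein (50 nM final) preincubated 30 min at room temperature with biotinylated H3(1-18)K9me3 peptide (50 nM) in PBS pH 7.4, 0.01% Tween-20, then compound added for 30 min. AlphaScreen streptavidin donor/nickel chelate acceptor beads (10 ug/mL final), 30 min dark, luminescence read.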
# GLS inhibitor: qHTS for Inhibitors of Glutaminase (GLS) | Glutaminase kidney isoform, mitochondrial (Homo sapiens), O94925 | GLS enzymatic activity, qHTS titration | Potency, µM (top dose mostly 45.5 µM), without a hit: at the top dose activity change, negative = inhibition, hits mostly inhibitors | 410,000 compounds, 0.21% hits | AID 624170, 2012; also: % is scaled to controls: 0 for no effect and ±100 for the full control effect
#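 Coupled fluorescence readout: glutamate oxidase/HRP/Amplex Red detect glutamate formed by hKGA from L-glutamine (1 mM solution added). Buffer 45 mM KH2PO4 pH 8.2, 0.02% Tween-20; reads at t0 and 30 min RT.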
# JMJD2A Tudor: qHTS Assay for Inhibitors of JMJD2A-Tudor Domain. Lysine-specific demethylase 4A (Homo sapiens), O75164. AlphaScreen JMJD2A-Tudor / H3K4me3 peptide binding. Potency, µM (doses to about 114 µM), for the others: at the highest dose activity change, negative = inhibition, usual class: inhibitors. 390,000 compounds, 4.4% hits; also: % is scaled to controls: 0 for no effect and ±100 for the full control effect; nearly all actives have a fitted effect of over 50% in size
# Numbers without * were called inactive; ? = inconclusive; nt = no result given; ! = not active in a repeat; [ ] = another dose, or the depositor's remark. Calls follow the shape of the dose curve; as a rule, active = well fitted curve in the direction sought with a large enough effect; inconclusive = small, poorly fitted or top-dose-only effect, or another doubt; inactive = no such curve, though single readings can be large; an effect the other way counts as inactive or inconclusive. Potency is read from the fitted curve at half-maximal effect.
SMILES,G9a inh,BAZ2B block,HP1b binding inh,GLS inhibitor,JMJD2A Tudor
CCC(Sc1ncccc1C(=O)O)C(=O)N1CCCC1 (stereo unspecified),?,?,34.7%,6.2%,3.55µM*
COc1ccc(S(=O)(=O)N(C)C)cc1NC(=O)c1ccc(OCC(=O)N2CCOCC2)c(OC)c1,50.1µM*,9.6%,14.4%,2.8%,-22.8%
N/C(Cc1ccc(Cl)cc1Cl)=N\OC(=O)c1ccccc1,43.0%,16.7%,60.0%,-9.4%,15.9%
CC(C)c1ccc(/C=N/Nc2ccc(C(=O)O)cc2)cc1,10µM*,?,25.2%,14.1%,-25.1%
COc1cc(Br)cc(CNc2ccc(F)c([N+](=O)[O-])c2)c1O,44.7µM*,?,-2.6%,0.8%,?
CCN(CC)C1=N/C(=C\c2ccco2)C(=O)N1c1ccccc1,28.2µM*,?,0.7%,30.4%,-21.2%
O=C(COc1ccc(/C=N/NC(=O)c2cccnc2)cc1)Nc1ccccc1,-41.9%,-26.1%,8.4%,-20.9%,-21.8%
COc1ccc(NC(=O)c2c(NCc3ccc(N(C)C)cc3)sc3c2CCC3)cc1,11.2µM*,31.6µM*,?,-0.3%,56.2µM*
Cc1ccccc1NC(=O)CSc1nc2c(c(=O)n(C)c(=O)n2C)n1C,70.8µM*,-13.8%,15.8%,-7.4%,-7.4%
Cc1ccccc1C(=O)Nc1nnc(S(=O)(=O)N2CCCc3ccccc32)s1,-5.9%[59 µM],-21.8%,45.3%,2.0%,-19.4%
Cc1ccc(NCc2ccccc2O)cc1C,?,?,?,4.2%,50.1µM*
COc1ccc(Cc2nnc(N/N=C/c3ccc(Br)cc3)[nH]c2=O)cc1OC,nt,?,55.5%,5.0%,-19.6%
F[B-](F)(F)c1cc2cc(Br)ccc2s1,nt,nt,61.7%,7.2%,-9.4%
O=C(Nc1ccc(N2CCN(C(=O)c3ccccc3)CC2)cc1)c1ccc(Br)o1,31.6µM*,?,-2.4%,18.4%,-27.6%
CCc1cccc(CC)c1NC(=O)CN1CCc2cc(OC)c(OC)cc2C1,70.8µM*,50.1µM*,nt,nt,nt
COC(=O)Nc1ccc([N+](=O)[O-])cc1OC,14.0%,12.2%,22.6%,3.7%,-11.5%
O=C(O)c1cccc(NC(=S)NC(NC(=O)c2cccc([N+](=O)[O-])c2)C(Cl)(Cl)Cl)c1 (stereo unspecified),50.1µM*,-38.4%,6.8%,8.5%,-22.5%
COc1ccc(Br)c(C(=O)Nc2cc3c(cc2N2CCOCC2)n(C)c(=O)n3C)c1,-43.2%[59 µM],79.4µM*,6.0%,3.3%,-18.8%
Cc1cc(OCCCCNC(C)C)cc(C(C)C)c1,28.2µM*,?,?,6.9%,17.8µM*
CCOc1cc(C2C(C(C)=O)=C(O)C(=O)N2CCc2c[nH]c3ccccc23)ccc1O (stereo unspecified),?,-32.3%,18.7%,-1.8%,-18.2%
Cc1c(C(=O)N(C)CCC#N)oc2ccc(S(=O)(=O)N3CC(C)CC(C)C3)cc12 (stereo unspecified),22.1%,-12.0%,7.6%,27.5%,?
CC(C)c1ccc(NC(=O)c2cccnc2)cc1,7.4%[59 µM],nt,106.8%,0.4%,-6.4%
CC1=C(C(=O)OCCCBr)C(c2ccc3c(c2)OCO3)NC(=O)N1 (stereo unspecified),50.1µM*,-34.5%,34.5%,4.9%,-11.9%
N#C/C(=N\Nc1ccccc1Cl)C(=O)c1ccccc1,?,?,-21.5%,31.3%,-29.1%[57.1 µM]
O=C(Nc1nccs1)C(Br)C(Br)c1ccccc1 (stereo unspecified),3.55µM*,-2.2%,13.9%,-15.0%,-30.3%
SMILES,G9a inh,BAZ2B block,HP1b binding inh,GLS inhibitor,JMJD2A Tudor
COc1ccccc1CNC(=O)c1cccc(N(C)C)c1,8.91µM*,-36.3%,8.5%,27.7%,-29.4%
CNC(=O)c1sc(=S)n(-c2ccc(OC)cc2)c1N,5.3%,-32.5%,13.1%,1.5%,-15.4%
O=C(NN1C(=O)C2C(C1=O)C1C=CC2C12CC2)c1ccc(Cl)cc1 (stereo unspecified),41.3%,-0.6%,28.3%,6.2%,-8.3%
CCN(CC)C(=O)c1ccc(Nc2nnc(-c3ccc(O)cc3)c3ccccc23)cc1,nt,-12.2%,50.9%,10µM*,-20.3%
CCOC(=O)N1CCN(C(=O)c2ccc3c(=O)n(CC4CCCO4)c(=S)[nH]c3c2)CC1 (stereo unspecified),39.8µM*,-26.1%,62.1%,-14.4%,50.1µM*
CC(C)(C)n1cnnc1Sc1ncccc1[N+](=O)[O-],nt,-1.4%,42.0%,-0.6%,3.0%
CCCCC(=O)NC(=S)Nc1c(C)cc(Br)cc1C,10µM*,-22.1%,26.0%,-4.4%,?
O=C1NCCN/C1=C\C(=O)c1ccccc1,0.9%,?,15.1%,0.0%,-28.0%
N#Cc1c[nH]n2c(NC3CCCC3)c(-c3ccc(Cl)cc3)nc12,?,-17.8%,47.5%,?,-8.3%
Cc1ccc(N=C2S/C(=C\c3cn(CC(=O)O)c4ccccc34)C(=O)N2C)cc1,79.4µM*,?,-9.3%,4.2%,-24.0%
COC(=O)C1=CO[C@@H](O[C@@H]2OC(CO)[C@@H](O)[C@@H](O)[C@@H]2O)C2C1CC[C@]2(C)O (stereo partly specified),nt,nt,23.2%,8.5%,-15.6%
Cc1cc(C(=O)NCCc2ccc(S(=O)(=O)NC(=O)NN3CCCCCC3)cc2)no1,-0.3%[59 µM],nt,nt,6.0%,nt
O=C(c1ccc2c3c(cccc13)CC2)N1CCOCC1,?,-25.2%,45.8%,-3.4%,-4.8%[11.4 µM]
CC(C)(C)OC(=O)n1cccc1/C=C1\c2ccccc2C(=O)N1c1ccccc1,nt,nt,-37.5%,-5.3%,63.1µM*
Cc1cccc(C2N(c3nccs3)C(=O)C3CCCN32)c1 (stereo unspecified),7.94µM*,?,36.2%,-3.2%,-26.0%[57.1 µM]
COc1cccc(CCC(=O)N(C)C2CCCN(Cc3ccccc3F)C2)c1 (stereo unspecified),16.1%,-4.4%,10.2%,5.1%,-13.7%
CC(=O)N1CCC2(CCCN(C(=O)Nc3cccc(F)c3)C2)CC1,11.0%[12.7 µM],nt,nt,nt,nt
Cc1cc(Br)ccc1N=C1NC(=O)CS1,20µM*,-22.5%,-7.1%,-8.2%,-9.7%
COc1ccc(C(=O)NN2CCOCC2)cc1[N+](=O)[O-],nt,3.7%,18.4%,1.9%,-3.5%
